Measurements taken from PubChem BioAssay AID2528 (National Center for Advancing Translational Sciences (NCATS), 2010).
Out of some 350,000 compounds screened, about 700 (0.2%) were called active. The call rests on the fitted dose curve; in most records, active means well fitted inhibition curve with a large enough effect; inconclusive means small, poorly fitted or top-dose-only effect; inactive means flat fitted curve, though single readings scatter. Many of the other results were omitted from the sample, so actives are more common in it than they were.

Each molecule was assayed against RecQ-like DNA helicase BLM (Homo sapiens) (UniProt P54132) (assay: qHTS Assay for Inhibitors of Bloom's syndrome helicase (BLM)). Settings: recombinant BLM DNA unwinding, fluorescence dequenching; series mostly up to 56.1 µM; activity change, negative = inhibition: at the top concentration.
Sequence of RecQ-like DNA helicase BLM (Homo sapiens) (P54132 whole entry, looked up): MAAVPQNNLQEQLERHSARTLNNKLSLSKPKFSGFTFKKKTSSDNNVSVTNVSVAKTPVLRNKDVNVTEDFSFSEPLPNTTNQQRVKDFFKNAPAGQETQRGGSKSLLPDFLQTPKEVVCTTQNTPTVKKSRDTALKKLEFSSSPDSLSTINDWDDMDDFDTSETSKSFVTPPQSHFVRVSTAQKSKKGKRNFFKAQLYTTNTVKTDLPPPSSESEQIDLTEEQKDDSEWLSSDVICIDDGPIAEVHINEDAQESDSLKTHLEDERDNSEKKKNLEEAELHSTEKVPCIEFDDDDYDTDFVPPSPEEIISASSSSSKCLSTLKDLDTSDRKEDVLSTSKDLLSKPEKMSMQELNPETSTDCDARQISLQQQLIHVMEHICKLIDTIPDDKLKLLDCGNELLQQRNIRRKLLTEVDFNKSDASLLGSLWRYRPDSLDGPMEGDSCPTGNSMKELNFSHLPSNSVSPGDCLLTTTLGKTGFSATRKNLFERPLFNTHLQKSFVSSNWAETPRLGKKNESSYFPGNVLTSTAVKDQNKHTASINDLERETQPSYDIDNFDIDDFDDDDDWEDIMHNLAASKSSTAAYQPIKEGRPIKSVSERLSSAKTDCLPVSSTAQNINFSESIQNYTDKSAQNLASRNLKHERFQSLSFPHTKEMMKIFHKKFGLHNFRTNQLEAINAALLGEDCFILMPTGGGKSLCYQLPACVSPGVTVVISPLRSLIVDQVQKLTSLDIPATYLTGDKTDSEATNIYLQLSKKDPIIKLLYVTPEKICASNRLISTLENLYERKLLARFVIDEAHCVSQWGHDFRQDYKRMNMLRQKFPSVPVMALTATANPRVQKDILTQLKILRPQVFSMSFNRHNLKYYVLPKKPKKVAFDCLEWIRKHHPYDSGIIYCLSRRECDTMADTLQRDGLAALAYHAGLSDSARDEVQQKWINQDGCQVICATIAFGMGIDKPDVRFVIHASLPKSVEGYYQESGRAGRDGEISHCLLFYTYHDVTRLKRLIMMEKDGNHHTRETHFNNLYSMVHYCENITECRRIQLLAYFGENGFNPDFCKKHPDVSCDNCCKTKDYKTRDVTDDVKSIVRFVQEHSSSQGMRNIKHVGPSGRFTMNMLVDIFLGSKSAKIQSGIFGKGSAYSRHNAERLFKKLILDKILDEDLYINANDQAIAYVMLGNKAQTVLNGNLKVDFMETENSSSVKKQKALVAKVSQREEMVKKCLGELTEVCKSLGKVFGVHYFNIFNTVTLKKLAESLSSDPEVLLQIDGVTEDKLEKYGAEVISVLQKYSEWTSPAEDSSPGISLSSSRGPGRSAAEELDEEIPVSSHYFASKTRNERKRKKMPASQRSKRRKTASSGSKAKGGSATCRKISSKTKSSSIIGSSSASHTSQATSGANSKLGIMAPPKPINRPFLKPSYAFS
Excerpt: Survival of cells and the faithful propagation of the genome depend on elaborate mechanisms of detecting and repairing DNA damage. Treatment of advanced cancer relies on radiation therapy or chemotherapy, which kill cancer cells by causing extensive DNA damage. It is often found, that cancer cells develop resistance to therapy through enhanced activity of DNA repair functions; this has led to an increased interest in developing drugs that interfere with DNA repair, which could sensitize cancer cells to conventional therapy.
This validation qHTS assay pertains to human BLM, which is important in resolving abnormal DNA structures formed during replication or homologous recombination. Shutting down the expression of BLM leads to chromosomal instability and higher radiation sensitivity in cultured cells.
The validation assay was a fluorescence quenching based kinetic qHTS for BLM Helicase DNA unwinding. The activity was measured as ATP-dependent separation of a 20-bp DNA duplex extended by 30-nt single-stranded tails (forked duplex). The forked DNA substrate was tagged with rhodamine fluorophore (carboxytetramethyl rhodamine, TAMRA) and BHQ-2 (Black Hole Quencher 2) dark quencher. Strand separation results in an increase in the fluorescence of TAMRA (excitation 525 nm, emission 598 nm). This substrate construct operates in a red-shifted region where very few compound library members have been noted to fluoresce (PubChem AIDs 593 and 594). An additional feature of the assay is the inclusion of 2.5 ug/ml poly (dIdC), to reduce interference by compounds such as DNA intercalators, a major source of false inhibitors.
Ian Hickson, University of Oxford
Opher Gileadi, Structural Genomics Consortium, University of Oxford
Screening Center PI: Austin, C.P.
Screening Center: NIH Chemical Genomics Center [NCGC]
Three uL of reaction buffer (25 mM Tris-HCl (pH 8.0), 5 mM NaCl, 2 mM MgCl2, 1mM DTT, 0.01% Tween- 20, and 2.5 ug/ml poly(dI-dC), including enzyme (50 nM BLM), were dispensed into a 1536-well Greiner black assay plate via solenoid-valve based nanoliter dispensers. Compounds (23 nl each in columns 5-48) and control (23 nl each in column 2 as dose-response) were transferred via a Kalypsys pintool equipped with a 1536-pin array. The plates were incubated for 15 min at room temperature, and then 1 ul of substrates (200 nM DNA and 2 mM ATP, final concentrations) was added to start the reaction. The plate was transferred into a ViewLux high-throughput CCD imager where the reaction progress was measured in a discontinuous kinetic mode (two reads spaced 2 hours apart, with intermediate room temperature incubation of the covered assay plate) by using standard red-fluorescence optics (excitation filter 525 nm, emission filter 598 nm). Enzyme-free and vehicle (DMSO) controls were included for signal normalization.
Further: nearly all actives have a fitted effect of over 35% in size.
Potency means the concentration at half of the fitted maximal effect.
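Wherever activity change, negative = inhibition is given: plate controls were vehicle for no effect and no enzyme for full effect.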

Compound | activity change, negative = inhibition | Potency
Cc1c(CC(=O)N2CCN(C(=O)C3COc4ccccc4O3)CC2)c(=O)oc2c(O)c(O)ccc12 (stereo not drawn) |  | 8.91 µM (active)
C/C=C(\C)C(=O)OC1C(OC(=O)C2(C)OC2C)c2cc3ccc(=O)oc3cc2OC1(C)C (stereo not drawn) |  | inactive
CCc1ccc(NC(=O)c2cnc3c(-c4ccccc4)c(C)nn3c2C)cc1 | -1.21% (inactive) | 
O=C(O)C[C@@H]1NC(=O)[C@H](Cc2ccccc2)NC1=O | 0.405% (inactive) | 
CCCNC(=O)c1c(N)n(-c2ccc(S(N)(=O)=O)cc2)c2nc3ccccc3nc12 |  | 20 µM (active)
Clc1ccccc1CSc1nncn2c1cc1occc12 | -3.01% (inactive) | 
CCOC(=O)c1ccc(-c2ccc(/C=C(\C#N)C(=O)Nc3ccc(OCC)cc3)o2)cc1 | -5.55% (inactive) | 
O=c1c(-c2cc(F)cc(F)c2)nc2cnc(Oc3ccccc3)nc2n1C[C@H]1CCCO1 | -7.56% (inactive) | 
FC(F)(F)c1ccccc1-c1nc(-n2ccnc2)c2ccccc2n1 | -3.83% (inactive) | 
O=C(O)c1cc(Cl)c(Cl)cc1C(=O)Nc1cccc2ncccc12 | -9.89% (inactive) | 
c1ccc2c(Nc3ccncc3)nc(-c3ccc4c(c3)OCO4)nc2c1 | -15.1% (inactive) | 
Cc1c(S(=O)(=O)O)oc2c1C(=O)C(=O)c1c-2ccc2c1CCCC2(C)C |  | 31.6 µM (active)
CCOC(=O)c1c(N)n(-c2cccc(C)c2C)c2nc3ccccc3nc12 | -6.93% (inactive) | 
CC(C)C(N)C(=O)OCCOCn1cnc2c(=O)[nH]c(N)nc21 (stereo not drawn) | -7.58% (inactive) | 
Cc1ccc(-c2nc(SCc3ccc(Br)cc3)n3[nH]c(=O)cc3n2)cc1 |  | 28.2 µM (active)
C=C[C@](C)(O)CCC1C(=C)CCC2[C@@](C)(CO)CCC[C@@]12C (stereo partly drawn) | -2.39% (inactive) | 
Cc1noc(C)c1C(=O)NCCc1ccc(S(N)(=O)=O)cc1 | -0.714% (inactive) | 
Cc1cccc(C)c1NC(=O)NC1=CCCN1C | -6.49% (inactive) | 
CCOc1ccc(NC(=O)c2ncoc2-c2ccco2)cc1 | -4.8% (inactive) | 
COc1ccc(-c2nc3ccc(C(=O)NCc4ccc(C)cc4)cc3nc2-c2ccc(OC)cc2)cc1 | -3.72% (inactive) | 
Cc1ccc(CCNC(=O)C2CCN(c3nnc(-n4cccc4CNc4ccc(C)cc4)s3)CC2)cc1 | -9.92% (inactive) | 
O=C(NCc1ccccn1)c1ccc2nc(-c3ccco3)c(-c3ccco3)nc2c1 |  | 8.91 µM (active)

Compound | activity change, negative = inhibition | Potency
COc1ccccc1CNc1ccnc(-c2c(C)noc2C)n1 | -3.97% (inactive) | 
CC1(C)N=C(SCc2ccccc2Cl)c2ccccc2N1 | -0.452% (inactive) | 
CC(C)C1=CC2=CC[C@H]3[C@](C)(C(=O)O)CCC[C@]3(C)C2CC1 (stereo partly drawn) | 4.37% (inactive) | 
N#Cc1ccccc1-c1ccc2ncnc(NCc3cccnc3)c2c1 | -6.8% (inactive) | 
CC(=O)Oc1c2c(c3c(c1CC=C(C)C)O[C@@]14C(=CC5CC1C(C)(C)OC4(C/C=C(\C)C(=O)O)C5=O)C3=O)OC(C)(CCC=C(C)C)C=C2 (stereo partly drawn) | -15.4% (inactive) | 
COC1C[C@@H](O[C@@H]2C(C)C(=O)OC(C)C(C)C(O)C(C)C(=O)[C@@]3(CO3)CC(C)C(OC3OC(C)CC(N(C)C)C3O)C2C)OC(C)[C@@H]1O (stereo partly drawn) | -4.86% (inactive) | 
Cc1ccc(-c2nnc(SCC(=O)NCc3ccccc3)nc2-c2ccc(C)cc2)cc1 | -9.64% (inactive) | 
CCOC(=O)c1c(C)[nH]c2c1-c1ccccc1C(=O)C2=O |  | 2.82 µM (active)
C#CCC(C(=O)OC)(C(=O)OC)C(C[N+](=O)[O-])c1ccccc1 (stereo not drawn) | 0.0811% [at 12.4 µM] (inactive) | 
N#CCCn1c(=O)c(-c2cc(F)cc(F)c2)nc2cnc(Oc3ccccc3)nc21 | -12.2% (inactive) | 
O=C(NCCSc1ccccc1)c1ccco1 | -7.71% (inactive) | 
COc1cccc(S(=O)(=O)NCc2ccc(C(=O)NCc3ccccn3)cc2)c1 | 0.376% (inactive) | 
CC/C=C\C/C=C\C/C=C\C/C=C\C/C=C\C/C=C\CCC(=O)NCCc1ccc(O)c(O)c1 | -0.801% (inactive) | 
Nc1ccc2nc3c(=O)[nH]c(=S)[nH]c3nc2c1 |  | 2.82 µM (active)
C=C/C1=C/Cc2ccccc2[C@H](C[N+](=O)[O-])C(C(=O)OC)(C(=O)OC)C1 | 1.77% (inactive) | 
C=CCC(C)(O)c1ccco1 (stereo not drawn) | 1.35% (inactive) | 
COc1ccc(N2CCN(C(=O)CSCc3nc(-c4ccccc4Cl)oc3C)CC2)cc1 | -3.38% (inactive) | 
CN1C(=O)CN2CCc3ccccc3C2c2cc(Cl)ccc21 (stereo not drawn) | 3.82% (inactive) | 
COc1ccc(NC(=O)COCc2cc(-c3ccco3)on2)cc1 | 0.68% (inactive) | 
O=P(O)(O)OC[C@H](O)CO | -13.5% (inactive) | 
Cc1ccc2c(=O)c(C(=O)c3cccc(Cl)c3)cn(CC(=O)NCc3ccccc3)c2n1 | 1.52% (inactive) | 
